# Screening results (PubChem)
# An excerpt weighted towards active compounds, which were near 4% of everything screened.
# TIM10 inh: growth inhibitors of TIM10 yeast strain; S. cerevisiae TIM10 strain growth, BacTiter-Glo luminescence, 24 h; inhibition, % at 10 µM; actives 1.4% (n = 330,000);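 active = inhibition of 40% or more at the single tested concentration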;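 also: wild-type TIM10 isogenic control strain grown at permissive 25 °C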
# NALP1 yeast inh: inhibitors of NALP1 inflammasome in yeast; S. cerevisiae NALP1/ASC/caspase-1 growth, X-gal OD620, 72 h; inhibition, % at 10 µM; actives 0.61% (n = 280,000); in the data active = inhibition mostly above about 24%, no sharp cut-off; inactive = mostly below about 32%
# tim10-1 inh: growth inhibitors of tim10-1 mutant yeast | actives 2.2% (n = 330,000) | inhibition, % at 20 µM | AID 463190 | S. cerevisiae tim10-1 ts strain growth, BacTiter-Glo, 24 h;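 active = inhibition of at least 40%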;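 also: mutant grown at 25 °C; 0% = DMSO wells with yeast and 100% = wells holding no yeast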
# NLRP3 yeast inh: NALP3 inhibition in yeast | Yeast reconstituted NLRP3/ASC/caspase-1, beta-gal luminescence, 24 h | inhibition, % at 10 µM | actives 0.39% (n = 330,000) | AID 2825;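 active = inhibition of 50% or more; inactive = inhibition below 50%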;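 also: plate controls were induced DMSO wells for no effect and uninduced yeast grown without galactose for full effect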
# tim23-1 inh: tim23-1 yeast growth inhibition | S. cerevisiae tim23-1 growth, BacTiter-Glo luminescence, 24 h | actives 1.3% (n = 330,000) | AID 463212 | inhibition, % at 20 µM;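 active = growth inhibition of the mutant yeast at or above 50%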;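 also: temperature-sensitive mutant grown at 25 °C; plate controls were DMSO-treated mutant yeast for no effect and medium wells lacking yeast for full effect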
# tim10-1 conf: confirmation of tim10-1 mutant yeast growth inhibitors; shares compounds with tim10-1 inh; S. cerevisiae tim10-1 ts strain growth, BacTiter-Glo, 24 h; inhibition, % at 20 µM; actives 56% (n = 7,400); AID 463213;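 active = inhibition of yeast growth at or above a set limit in either of two repeat tests at 20 µM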;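 also: tim10-1 mutant grown at permissive 25 °C to find synthetic lethal compounds; 0% = DMSO yeast wells and 100% = medium wells without yeast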
# TIM10 conf: confirmation of TIM10 yeast growth inhibitors | S. cerevisiae tim10 strain growth, BacTiter-Glo luminescence, 24 h | inhibition, % at 10 µM | shares compounds with TIM10 inh | actives 63% (n = 4,600);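 active = inhibition of yeast growth at or above a set limit in either of two replicates at 10 µM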;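 also: this counterscreen used the strain with wild-type TIM10; 0% = yeast with DMSO and 100% = medium wells lacking yeast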
# * hit, by the source's call; nt = not tested or not shown.
SMILES,TIM10 inh,NALP1 yeast inh,tim10-1 inh,NLRP3 yeast inh,tim23-1 inh,tim10-1 conf,TIM10 conf
CC[C@]1(C(=O)OC)[C@H]2C(=O)N(C)C(=O)[C@H]2[C@H]2CN(C)C(=NC3CCCCC3)N21,-1,nt,15,nt,35,nt,nt
CC(C)OC(=O)CN1C(=O)S/C(=C/c2ccc(N3CCCCC3)o2)C1=O,46*,-2,46*,23,44,72*,83*
O=C(c1cc(-c2ccco2)on1)N1CCN(C(c2ccccc2)c2ccccc2)CC1,67*,-10,62*,16,30,62*,58*
Cc1cc(C(F)F)n2nc(C(=O)Nc3sc4c(c3C#N)CCC(C)C4)nc2n1 (stereo not given),42*,1,57*,5,48,48*,42*
Cc1cc(C)c2c(-n3cccc3)c(C(=O)NNS(=O)(=O)c3ccccc3)sc2n1,29,9,34,5,34,nt,nt
CCOC(=O)[C@H]1[C@H]2COc3ccc(Cl)cc3[C@@H]2N2C(=O)c3cc(F)ccc3NC(=O)[C@@]12C,-4,nt,18,13,4,nt,nt
Cn1c(=O)n(Cc2ccccc2)c(=O)c2c1nc1n2CCCN1CCc1ccccc1,47*,-4,43*,-4,42,41*,34*
NS(=O)(=O)c1cccc(NC(=O)c2ccno2)c1,12,-3,0,0,-4,nt,nt
COc1ccc(CCN2CC(C(=O)NCc3nc(C)c(C)s3)CCC2=O)cc1 (stereo not given),6,9,12,6,5,nt,nt
COC(=O)c1ccc(C)c(NC(=O)c2ccc(Cn3cc([N+](=O)[O-])cn3)o2)c1,12,16,17,12,8,nt,nt
CC(C)CC(=O)/C(=C/c1ccc(N(C)C)cc1)n1cncn1,24,12,24,35,34,nt,nt
N#Cc1c(-c2ccco2)cc(C2CC2)nc1N,19,0,20,10,25,nt,nt
COc1ccc(-c2cc(C(=O)N3CCN(C(c4ccccc4)c4ccccc4)CC3)no2)cc1,69*,-9,59*,11,37,63*,54*
CCc1ccc(-c2nc(CN3CCCC(C(=O)NCCc4ccc(OC)c(OC)c4)C3)c(C)o2)cc1 (stereo not given),20,12,39,0,14,nt,nt
Brc1ccc(-c2csc(NNC3=NCCCCC3)n2)cc1,11,3,29,9,20,nt,nt
CCc1ccc(NC(=O)CCS(=O)(=O)c2ccc(Cl)cc2)cc1,18,20,6,9,27,nt,nt
COc1ccc(N2CCN(C(=O)c3ccc4nc(N5CCCCC5)sc4c3)CC2)cc1,40*,28,44*,31,38,34*,33*
O=C(N/N=C/c1ccccn1)c1cc([N+](=O)[O-])cc([N+](=O)[O-])c1,48*,9,42*,12,20,11,8
COC(=O)C(C(C)=O)C1=C/C(=N\S(=O)(=O)c2ccc(C)cc2)c2ccccc2C1=O (stereo not given),43*,1,40*,4,44,41*,29
Cc1nn(-c2ccccc2)c(C)c1/C=N/n1c(-c2ccc(C(C)(C)C)cc2)n[nH]c1=S,44*,-22,47*,17,46,33*,44*
Cc1c(C(=O)N2CCN(C(=O)c3ccco3)CC2)sc2nc(-c3ccc(F)cc3)cn12,5,nt,16,9,13,nt,nt
O=C(Nc1c2c(nn1-c1ccc(F)cc1)CS(=O)(=O)C2)c1ccc2c(c1)OCO2,12,0,-19,14,-8,nt,nt
C=CCN(CC=C)C(=S)NC(=O)c1ccc(OC)c(Br)c1,25,11,14,22,45,nt,nt
Cc1ccc(COc2ccc(Br)cc2/C=N/O)cc1,46*,17,51*,13,34,26,1
COc1cc(Nc2c3ccccc3nc3ccccc23)cc(OC)c1OC,60*,17,78*,-12,38,76*,38*
COc1ccccc1OCC(=O)N/N=C/C=C/c1ccc([N+](=O)[O-])o1,48*,48,67*,-9,46,84*,51*
CC(C)(C)c1ccc(-c2cc(N)n[nH]2)cc1,13,26,12,18,1,nt,nt
COC(=O)C1(Cc2cc(-c3ccc(Cl)cc3)no2)CCN(C(=O)OC(C)(C)C)CC1,44*,7,54*,12,28,45*,40*
COC(=O)C(Cc1ccc(O)cc1)N1Cc2ccccc2C1=O (stereo not given),12,-1,-4,-4,21,nt,nt
Oc1ccc(/C=N/Nc2nccnc2Cl)c(O)c1,70*,-20,61*,12,47,28*,54*
